# Measurements taken from ChEMBL document CHEMBL3988442, “University of Dundee, Small-Polar-MMV Screening Library” (2021).
# About 950 (1.4%) of roughly 69,000 compounds showed an effect of 50% or more. For the sample, strong results were picked, then their nearest neighbours and some compounds at random.
# Tested on: Mycobacterium tuberculosis
# Assay: Cornell M. t heat shock assay; further: in the data most compounds retested in dose-response had high values
# Assay type: functional, organism-based
# Parameters: dose or concentration left out as unconfirmed
row,Compound,Percent Effect [%]
1,Cn1ccnc1-c1noc(NCc2ccccc2)n1,-11.975
2,Cl.NC(=O)COc1ccc(CNCc2cc(F)cc(F)c2)cc1,-21.98
3,CCCC(=O)N1CCC(c2cc3cccnc3c(O)n2)CC1,-11.07
4,CCN1CCC(=O)N(C)Cc2cc(F)ccc21,13.57
5,CCOc1ccc(C2C3=C(O)OCC3=Nc3nc(SC)nc(N)c32)cc1 (stereo not given),5.942
6,CC(c1cccc(-c2ncccc2C#N)c1)N(C)C (stereo not given),73.93
7,Cc1ccc(C(=O)N2CC(=O)N(Cc3ccco3)CC(O)C2)cc1 (stereo not given),34.47
8,CCN(CC)c1ccc(NS(=O)(=O)c2cncc(F)c2)cn1,-17.45
9,CC(C)CC(NCc1ccsc1)c1ccccn1 (stereo not given),95.2
10,O=C(c1csc2nc(-c3ccc(Cl)cc3)cn12)N1CCCC(CO)C1 (stereo not given),17.74
11,Cl.NC(=O)COc1ccc(CNCc2cc(F)ccc2F)cc1,-36.29
12,O=C1C[C@H]2CC[C@@H](CN1)N2C1CCOCC1,-8.619
13,c1ccc(OCc2nc(CNCCn3cccn3)cs2)cc1,46.73
14,CNC(=O)C1Cn2ccnc2C2(CCN(Cc3cccs3)CC2)O1.O=C(O)C(F)(F)F.O=C(O)C(F)(F)F (stereo not given),-16.91
15,CC(C)Cc1cc(C(=O)NC(C)(C)CN2CCCCCC2)on1,72.52
16,CC(C)C[C@H](N)COc1cccc(F)c1Oc1ccccc1,5.666
17,Cc1cnn(CCNCc2csc(-c3ccsc3)n2)c1,107.8
18,CC(C)COC(=O)N1CC(=O)N(CCCc2ccccc2)CC(O)C1 (stereo not given),54.63
19,CN(C)S(=O)(=O)N1CCC[C@]2(C[C@@H](Oc3ncccc3F)CO2)C1.O=C(O)C(F)(F)F,-8.336
20,Fc1cccc(Cl)c1CNCCOc1ccccn1,-12.87
21,Cc1cccc(Cc2cc(C)nc(C3CCCNC3)c2)c1 (stereo not given),-6.804
22,CC(C)C(=O)N1CCC(n2nc(-c3ccco3)ccc2=O)CC1,1.271
23,O=C(CCC1CCCO1)NS(=O)(=O)c1ccc(Cl)cc1 (stereo not given),2.708

row,Compound,Percent Effect [%]
1,Cc1ccn(-c2ccccc2NCc2ccccn2)n1,31.75
2,Cc1cnn(CC2CCCN2Cc2nc3ccccc3n2C)c1 (stereo not given),101.1
3,CCC[C@@H]1CN(C(=O)c2cc3ccccc3s2)C[C@H]1NS(C)(=O)=O,11.11
4,Cc1ccsc1-c1cccc(-c2ccn(CC3CCNC3)n2)c1 (stereo not given),84.67
5,CCc1c(C)sc2ncnc(N3CC[C@@H](N4CCC(O)CC4)[C@H](O)C3)c12,10.29
6,Cc1oc(-c2ccsc2)nc1CNC(C)Cn1cccn1 (stereo not given),-16.19
7,O=C1C[C@H]2CC[C@@H](CN1)N2C(=O)CCc1ccccc1,16.33
8,CCc1n[nH]c(C2CN(Cc3ncc(CC)o3)CCO2)n1 (stereo not given),-30.6
9,COc1cc(CN2CCCC2)ccc1Oc1ncccc1C(F)(F)F,-12.36
10,CC(C)NC(=O)CNC(=O)c1csc(Cc2ccccc2F)n1,-1.27
11,O=C(NCc1ccccn1)[C@@H]1CCO[C@@H]2CCN(Cc3ccoc3)C[C@H]21.O=C(O)C(F)(F)F.O=C(O)C(F)(F)F,8.703
12,CN(C)C(=O)COC1COC2(CCN(CC3CCOCC3)CC2)C1.O=C(O)C(F)(F)F (stereo not given),-2.67
13,COc1ccc(CN2CCC3(CC2)NC(=O)CC3c2cnn(C)c2)cc1.O=C(O)C(F)(F)F (stereo not given),-26.9
14,Cc1cc(CN(C)CCN(C)c2ccccc2)no1,0.1875
15,Cc1cc(Nc2ncccn2)nc(C2CCCN(CCO)C2)n1 (stereo not given),17.06
16,COc1ccc(CN(C(=O)C2CCOCC2)c2ccncc2)cc1,-4.775
17,NCC1CCCN(c2nc(-c3ccccc3)nc3c2CCNCC3)C1 (stereo not given),69.25
18,CC(C)c1nnc(N2C[C@@H]3CC[C@H](C2)N(Cc2ccccc2)C3)s1,34.82
19,COCC1COCCC12CCN(Cc1nccs1)CC2.O=C(O)C(F)(F)F (stereo not given),8.236
20,FC1(F)CCN(Cc2cccnc2)CC12CCN(c1ccccn1)C2.O=C(O)C(F)(F)F.O=C(O)C(F)(F)F.O=C(O)C(F)(F)F (stereo not given),8.031
21,O=C(CCN1CCN(c2ccc3nncn3n2)CC1)NC1CCCC1,-7.134
22,Cc1cccc(OCCCNC(=O)Cn2ccc(C)cc2=O)c1,9.396
23,CC(C)CCN1C[C@H]2C[C@H](C(=O)Nc3ccccc3)[C@@H](C1)O2.O=C(O)C(F)(F)F,-19.48

row,Compound,Percent Effect [%]
1,O=C1CN(Cc2nnc(-c3ccc(Br)cc3)o2)CCN1,1.317
2,O=C(CCc1ccccc1Cl)NS(=O)(=O)c1ccc2c(c1)OCCO2,62.1
3,Cc1cc(C(F)(F)F)nc(CCNC(C)Cn2nc(C)cc2C)n1 (stereo not given),1.181
4,O=C(Cc1cccc(F)c1F)NS(=O)(=O)c1ccc(Cl)cc1F,-11.18
5,Fc1cnc(N2CCO[C@H]3[C@H](OCC4CCOCC4)CC[C@@H]32)nc1.O=C(O)C(F)(F)F,47.96
6,CCOc1ccc(CN2CC[C@H]3CC[C@@H](C2)N3)cc1CO,-10.09
7,CCCOCC(=O)N1CCCN(Cc2csc(CC)n2)CC1,22.03
8,Br.Cc1cccc(N(CC(=O)c2ccccc2)C2=NCCCCC2)c1,15.52
9,Cn1c(C2CC2)nc2c1CCN(CC(=O)Nc1nncs1)C2,13.67
10,Cc1nc2ccccc2nc1CN1CCCC1Cn1cccn1 (stereo not given),61.51
11,CC(C)(C)c1nc(CN2CCc3onc(-c4cccc(F)c4)c3C2)no1,31.99
12,CCCN(C(=O)c1cccnc1)c1nc2c(s1)CCc1c-2cnn1C,19.23
13,O=C(CN1C(=O)CCNC1=O)N1CCC(c2ccc(F)cc2)C1 (stereo not given),18.83
14,Br.Cc1cc(C)c(N(CC(O)CNCc2ccccc2)S(C)(=O)=O)c(C)c1 (stereo not given),3.921
15,O=C(O)C(F)(F)F.c1cncc(-c2ccc3c(c2)C2(CC3)CCN(c3nncs3)CC2)c1,12.31
16,O=C(O)CC(O)(CC(=O)O)C(=O)O.c1cncc(-c2nccc(CN3CCC(N4CCCCC4)CC3)n2)c1,-13.06
17,CC[C@@H]1N(C)CCC[C@]12CCC(=O)N2Cc1ccncc1.O=C(O)C(F)(F)F.O=C(O)C(F)(F)F,-9.742
18,CC(C)CC(=O)Nc1ccc2c(c1)ncn2CC(=O)NCCN(C)C,65.51
19,CN(CC1CCN(c2ccccc2)C1)c1ccc(Cn2ccnc2)cn1 (stereo not given),105.3
20,COc1ccc(O[C@H]2COCCN(Cc3c[nH]c4ccccc34)C2)cc1,47.94
21,Cc1ccc(C(=O)N2CCC3(CC2)CN(CCN(C)C)C(=O)O3)c(F)c1,97.5
22,COc1nc2cc(C)ccc2cc1CN(C)Cc1cc(C)[nH]n1.O=C(O)CC(O)(CC(=O)O)C(=O)O,-1.641
23,Cc1cnn(CC(C)NCc2csc(-c3ccsc3)n2)c1 (stereo not given),27.16

row,Compound,Percent Effect [%]
1,CCN(Cc1csc(C)n1)c1cccc(CO)c1,-22.94
2,c1cc(CN(CCCn2ccnc2)Cc2ccoc2)ccn1,0.7312
3,Cc1cccc(CNC(=O)CC2CCN(Cc3ccccn3)CC2)n1,-18.17
4,COc1ccc(CN2C[C@@H]3OCCN(CCN4CCCC4)[C@@H]3C2)cc1.O=C(O)C(F)(F)F.O=C(O)C(F)(F)F.O=C(O)C(F)(F)F,-18.96
5,O=C(NC1CC1)c1ccc2ccc(N3CCN(CC4CC4)CC3)n2c1,38.85
6,COc1c(CNC(c2ccc(F)cc2)c2nccn2C)c(C)nn1C (stereo not given),-11.67
7,O=C(CN1CCOC(CNc2cccnn2)C1)NCc1cccs1 (stereo not given),104.8
8,CCn1ncc2c1C(COC)N(C(=O)c1cscn1)CC2.O=C(O)C(F)(F)F (stereo not given),-5.863
9,c1cc(-c2ccc3c(c2)CCC32CCNCC2)ccn1,-56.04
10,CC(C)N(C)Cc1cn2c(n1)CN(C(=O)Cc1ccccc1)CC2.O=C(O)C(F)(F)F,-8.481
11,c1ccc2c(CC3CN(Cc4nccs4)CCO3)cccc2c1 (stereo not given),-8.986
12,COCCCNC(=O)c1cn(C(C)(C)C)c2ncccc12,50.28
13,FC1(F)CCN(Cc2ccncc2)CC12CCN(Cc1ccccn1)C2.O=C(O)C(F)(F)F.O=C(O)C(F)(F)F.O=C(O)C(F)(F)F (stereo not given),-15.56
14,CCOc1ccc2nc(CN3CCC(CNC(C)=O)C3)ccc2c1 (stereo not given),3.715
15,CSCCC1c2nc[nH]c2CCN1Cc1ccccc1C(F)(F)F (stereo not given),-11.51
16,Cc1nc(CN2CCc3nc(NC(C)C)nc(C)c3C2)cs1,99.63
17,Cc1ccccc1N1CCN(c2ccncn2)C(C)C1 (stereo not given),56.56
18,CCCOc1ccc(CNc2cncc(-n3cccn3)n2)cc1,63.69
19,O=C(O)C(F)(F)F.O=C(c1ccco1)N1C[C@@H]2OCCN(c3ncccn3)[C@@H]2C1,-4.269
20,Cc1cc(N2CCOCC2)ccc1NC(C)c1nc(C(C)(C)C)no1 (stereo not given),72.1
21,CN(C)CCOCc1nnc2n1CCN(Cc1ccoc1)CC2.O=C(O)C(F)(F)F.O=C(O)C(F)(F)F,-36.04
